From PubChem BioAssay AID1159580 (chemical genetic matrix, 2015)
The whole screen tested about 5,500 compounds, of which about 2,000 (36%) were called active. Roughly 18% stayed inconclusive and do not appear here. No stated cut-off is given here; in the data, active means normalized growth mostly below about 0.91 (no sharp cut-off); inconclusive means no clear call, values can overlap the other calls; inactive means mostly above about 0.92. The list shows a part of the results.

Assay: chemical genetic growth profiling, strain panel (AID 1159580);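 further: tested at 20 µM; growth read once vehicle control cultures reached saturation at 30 °C; 1 = growth at the plate median or of vehicle wells; lower values mean less growth of the strain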
Settings: growth OD
[1] = S. cerevisiae deletion strains, locus YDR150W, strain NUM1, hits give low values
[2] = S. cerevisiae deletion strains, locus YJR075W, strain HOC1, hits give low values
[3] = S. cerevisiae deletion strains, locus YNL322C, strain KRE1, hits give low values
[4] = S. cerevisiae deletion strains, locus YPL241C, strain CIN2, hits give low values
[5] = S. cerevisiae deletion strains, locus YBR229C, strain ROT2, hits give low values
[6] = S. cerevisiae deletion strains, locus YDL101C, strain DUN1, hits give low values
[7] = S. cerevisiae deletion strains, locus YEL061C, strain CIN8, hits give low values
[8] = S. cerevisiae deletion strains, locus YHR030C, strain SLT2, hits give low values
[9] = S. cerevisiae deletion strains, locus YLR039C, strain RIC1, hits give low values
[10] = S. cerevisiae deletion strains, locus YLR262C, strain YPT6, hits give low values

Measured: normalized growth

NC(CCP(=O)(O)O)C(=O)O (stereo not given)
inactive: S. cerevisiae deletion strains, locus YAL040C, strain CLN3, hits give low values 1.01 | S. cerevisiae deletion strains, locus YCL061C, strain MRC1 (second series), hits give low values 1 | [1] 1.01 | S. cerevisiae deletion strains, locus YDR363W, strain ESC2, hits give low values 0.988 | S. cerevisiae deletion strains, locus YER002W, strain NOP16, hits give low values 1.02 | [2] 0.992 | S. cerevisiae deletion strains, locus YNL175C, strain NOP13, hits give low values 1 | S. cerevisiae deletion strains, locus YNL197C, strain WHI3, hits give low values 0.983 | S. cerevisiae deletion strains, locus YNL224C, strain SQS1, hits give low values 0.989 | [3] 0.986 | S. cerevisiae deletion strains, locus YOR083W, strain WHI5 (second series), hits give low values 1.01 | [4] 1

CC(C)(C)S(=O)(=O)c1cnc(N)nc1N
inactive: S. cerevisiae deletion strains, locus YAL013W, strain DEP1, hits give low values 1.03 | [5] 1.01 | [6] 1 | [1] 0.969 | [7] 0.993 | S. cerevisiae deletion strains, locus YGR078C, strain PAC10, hits give low values 1.01 | S. cerevisiae deletion strains, locus YGR229C, strain SMI1, hits give low values 1.01 | [8] 1.07 | S. cerevisiae deletion strains, locus YHR087W, strain rtc3, hits give low values 1 | S. cerevisiae deletion strains, locus YJL187C, strain SWE1, hits give low values 1.02 | S. cerevisiae deletion strains, locus YJR043C, strain POL32, hits give low values 0.985 | [2] 1.01 | S. cerevisiae deletion strains, locus YKL190W, strain CNB1, hits give low values 1 | [9] 1.05 | S. cerevisiae deletion strains, locus YLR058C, strain SHM2 (second series), hits give low values 1.01 | S. cerevisiae deletion strains, locus YLR085C, strain ARP6, hits give low values 1.05 | [10] 1.06 | S. cerevisiae deletion strains, locus YML094W, strain GIM5, hits give low values 1.01 | S. cerevisiae deletion strains, locus YMR219W, strain ESC1, hits give low values 1.01 | S. cerevisiae deletion strains, locus YMR263W, strain SAP30, hits give low values 0.986 | S. cerevisiae deletion strains, locus YNL153C, strain GIM3, hits give low values 1 | S. cerevisiae deletion strains, locus YNL298W, strain CLA4 (second series), hits give low values 1.04 | [3] 1.02 | S. cerevisiae deletion strains, locus YNR030W, strain Alg12, hits give low values 1.03 | S. cerevisiae deletion strains, locus YPL055C, strain LGE1, hits give low values 0.972 | [4] 1.02 | S. cerevisiae deletion strains, locus YPR135W, strain CTF4, hits give low values 1.03 | S. cerevisiae strains, strain wild type, hits give low values 1.01

C[C@]12CC[C@@H](O)C[C@H]1CCc1ccccc12
inactive: S. cerevisiae deletion strains, locus YBR021W, strain FUR4, hits give low values 0.967 | [5] 1.01 | S. cerevisiae deletion strains, locus YCL029C, strain bik1, hits give low values 1 | S. cerevisiae deletion strains, locus YDL035C, strain GPR1, hits give low values 1.01 | S. cerevisiae deletion strains, locus YDL074C, strain BRE1, hits give low values 1.04 | [6] 1.01 | S. cerevisiae deletion strains, locus YDL185W, strain tfp1, hits give low values 1.01 | S. cerevisiae deletion strains, locus YDL192W, strain arf1, hits give low values 0.999 | S. cerevisiae deletion strains, locus YDR101C, strain arx1, hits give low values 1.01 | S. cerevisiae deletion strains, locus YDR162C, strain NBP2, hits give low values 1.04 | S. cerevisiae deletion strains, locus YDR318W, strain mcm21, hits give low values 1 | S. cerevisiae deletion strains, locus YDR388W, hits give low values 1.01 | S. cerevisiae deletion strains, locus YDR502C, strain sam2, hits give low values 0.989 | [7] 1.02 | S. cerevisiae deletion strains, locus YER110C, hits give low values 0.999 | S. cerevisiae deletion strains, locus YER155C, strain BEM2, hits give low values 1.01 | S. cerevisiae deletion strains, locus YER167W, strain BCK2, hits give low values 1.02 | S. cerevisiae deletion strains, locus YGL078C, strain dbp3, hits give low values 0.966 | S. cerevisiae deletion strains, locus YGL086W, strain mad1, hits give low values 0.989 | S. cerevisiae deletion strains, locus YGL248W, strain PDE1, hits give low values 1 | S. cerevisiae deletion strains, locus YGR135W, strain pre9, hits give low values 0.992 | S. cerevisiae deletion strains, locus YGR252W, strain gcn5, hits give low values 0.94 | [8] 1.02 | S. cerevisiae deletion strains, locus YHR079C, strain IRE1 (second series), hits give low values 0.997 | S. cerevisiae deletion strains, locus YHR094C, strain hxt1, hits give low values 0.999 | S. cerevisiae deletion strains, locus YHR129C, strain ARP1, hits give low values 1.02 | S. cerevisiae deletion strains, locus YHR200W, strain rpn10, hits give low values 1.01 | S. cerevisiae deletion strains, locus YIL066C, strain RNR3, hits give low values 1.05 | S. cerevisiae deletion strains, locus YIL073C, strain SPO22, hits give low values 1.04 | S. cerevisiae deletion strains, locus YIL125W, strain kgd1, hits give low values 0.996 | S. cerevisiae deletion strains, locus YIR030C, strain dcg1, hits give low values 1.01 | S. cerevisiae deletion strains, locus YJL095W, strain BCK1, hits give low values 1 | S. cerevisiae deletion strains, locus YJL134W, strain LCB3, hits give low values 1.02 | S. cerevisiae deletion strains, locus YJL168C, strain set2, hits give low values 1 | S. cerevisiae deletion strains, locus YJL187C, strain SWE1 (second series), hits give low values 1 | S. cerevisiae deletion strains, locus YKL009W, strain mrt4, hits give low values 1.01 | S. cerevisiae deletion strains, locus YKL068W, hits give low values 1.01 | S. cerevisiae deletion strains, locus YKL085W, strain MDH1 (second series), hits give low values 1.02 | S. cerevisiae deletion strains, locus YKL085W, strain MDH1, hits give low values 1.02 | S. cerevisiae deletion strains, locus YKR001C, strain vps1, hits give low values 0.977 | [9] 0.918 | S. cerevisiae deletion strains, locus YLR058C, strain SHM2, hits give low values 1.02 | S. cerevisiae deletion strains, locus YLR102C, strain apc9, hits give low values 1 | [10] 0.968 | S. cerevisiae deletion strains, locus YLR268W, strain sec22, hits give low values 1 | S. cerevisiae deletion strains, locus YLR371W, strain rom2, hits give low values 1.04 | S. cerevisiae deletion strains, locus YLR418C, strain cdc73, hits give low values 0.973 | S. cerevisiae deletion strains, locus YML016C, strain PPZ1, hits give low values 1.02 | S. cerevisiae deletion strains, locus YML032C, strain rad52, hits give low values 0.99 | S. cerevisiae deletion strains, locus YML124C, strain tub3, hits give low values 1 | S. cerevisiae deletion strains, locus YMR078C, strain ctf18, hits give low values 1 | S. cerevisiae deletion strains, locus YMR223W, strain ubp8, hits give low values 0.985 | S. cerevisiae deletion strains, locus YMR307W, strain GAS1, hits give low values 1.07 | S. cerevisiae deletion strains, locus YNL067W, strain RPL9B, hits give low values 1 | S. cerevisiae deletion strains, locus YNL233W, strain BNI4, hits give low values 1.01 | S. cerevisiae deletion strains, locus YNL250W, strain rad50, hits give low values 1.04 | S. cerevisiae deletion strains, locus YNL271C, strain bni1, hits give low values 1.01 | S. cerevisiae deletion strains, locus YNL298W, strain CLA4, hits give low values 0.989 | S. cerevisiae deletion strains, locus YNL307C, strain MCK1, hits give low values 1 | S. cerevisiae deletion strains, locus YNR052C, strain pop2, hits give low values 0.987 | S. cerevisiae deletion strains, locus YOL006C, strain TOP1, hits give low values 1.09 | S. cerevisiae deletion strains, locus YOL012C, strain htz1 1.06 | S. cerevisiae deletion strains, locus YOL147C, strain pex11, hits give low values 1.01 | S. cerevisiae deletion strains, locus YOR061W, strain CKA2, hits give low values 1.03 | S. cerevisiae deletion strains, locus YOR069W, strain VPS5, hits give low values 1.02 | S. cerevisiae deletion strains, locus YOR136W, strain idh2, hits give low values 0.995 | S. cerevisiae deletion strains, locus YOR144C, strain elg1, hits give low values 1 | S. cerevisiae deletion strains, locus YOR184W, strain ser1, hits give low values 0.978 | S. cerevisiae deletion strains, locus YOR316C, strain cot1, hits give low values 1 | [4] 1.02 | S. cerevisiae deletion strains, locus YPR119W, strain clb2, hits give low values 1 | S. cerevisiae deletion strains, locus YPR141C, strain kar3, hits give low values 1.02 | S. cerevisiae deletion strains, locus YPR163C, strain tif3, hits give low values 1 | S. cerevisiae deletion strains, locus YPR167C, strain met16, hits give low values 0.997 | S. cerevisiae deletion strains, strain wtn01, hits give low values 0.99
